In one experiment the target is Albumin (Bos taurus) (UniProt P02769). The experiment is described as follows: bovine serum albumin binders on microarray, profiling panel, artefact control for SMM control protein annotation, biochemical, small-molecule microarray, Alexa647 label, 635/667 nm fluorescence (AID 1118).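 Also: score merges 667 nm emission intensity and signal-to-noise per printed compound spot.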 To be noted: BSA-A647 binding, fluorescence 635 nm, higher = more signal.
Experiment [1] is described as follows: small-molecule microarray binders of probe aXIP, primary screen, biochemical, NeuroSMM set, 635/667 nm fluorescence (AID 1119).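 Also: probe is the protein aXip251-270 applied at 1 µg/mL to compound-printed slides; binding of probe to printed compounds measured as 667 nm fluorescence plus signal to noise.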 To be noted: higher = more signal, called active from +8 up or from −8 down.
A short description of experiment [2]: small-molecule binders of probe aNOTCH3, primary screen, biochemical, small-molecule microarray, 635/667 nm fluorescence (AID 1120).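 Also: probe is a biotin-tagged antibody raised against NOTCH3 rather than NOTCH3 protein; score merges spot fluorescence near 667 nm with spot signal to noise.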 Conditions: higher = more signal.
Experiment [3] can be described thus: small-molecule binders of probe aNOTCH2, primary screen, biochemical, small-molecule microarray, 635/667 nm fluorescence (AID 1121).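 Also: score merges feature fluorescence read at 667 nm with its signal to noise.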 Conditions: higher = more signal.
Experiment [4] addresses Carbonic anhydrase 2 (Homo sapiens) (UniProt P00918). The experiment is described as follows: CAII small-molecule binders, profiling panel, biochemical, small-molecule microarray, Alexa647-labelled CAII (AID 1122). Conditions: CAII-A647 binding fluorescence, higher = more signal.
Experiment [5] in a line: COS7 lysate on small-molecule microarray, probe aHis, 635 nm (AID 1123).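 Also: z-score combines 667nm fluorescence intensity with signal-to-noise per printed compound spot.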 To be noted: COS7 cell lysate, fluorescence, higher = more signal.
Experiment [6] can be described thus: compound binding in COS7 lysate, probe aLAP1, primary screen, cell lysate, small-molecule microarray (AID 1124).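 Also: lysate comes from COS7 cells expressing LAP1 and is applied at 0.3 µg/mL; score merges spot fluorescence near 667 nm with signal-to-noise over triplicate slides.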 To be noted: probe aLAP1, fluorescence, higher = more signal.
In the next experiment the test system is Sam68 (KHDRBS1). Nature of the experiment: Sam68 small-molecule binders, primary screen, biochemical, small-molecule microarray, 635 nm fluorescence (AID 1125).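 Also: score merges 667 nm channel intensity with signal to noise over triplicate slides.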 To be noted: small-molecule microarray binding, higher = more signal.
In experiment [7] the test system is Chordin-like protein 2 (CHRDL2). The experiment is described as follows: CHRDL2 small-molecule binders, primary screen, biochemical, small-molecule microarray, 635 nm fluorescence (AID 1126).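 Also: printed compound slides probed with Chrdl2 protein at 4 µg/mL for 1 h at 4 C; score merges 667 nm emission intensity with signal to noise over three replicate slides.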 Conditions: small-molecule microarray binding, fluorescence 635 nm; higher = more signal.
Experiment [8] has as its target Concanavalin-A (Canavalia ensiformis) (UniProt P02866). Nature of the experiment: ConA small-molecule binders, primary screen, artefact control for SMM control protein annotation, biochemical, small-molecule microarray, Alexa647 label, 635 nm (AID 1127).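 Also: z combines 667 nm emission intensity with signal-to-noise across three replicate slides.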 Conditions: ConA-A647 binding fluorescence, higher = more signal.
A short description of experiment [9]: anti-His antibody binders, primary screen, artefact control for SMM control protein annotation, biochemical, small-molecule microarray, 635 nm fluorescence (AID 1128).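 Also: score merges feature fluorescence with signal-to-noise for each printed compound spot.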 To be noted: anti-His Alexa647 antibody binding, higher = more signal.
Experiment [10] has as its system Human papillomavirus type 1a E7 protein (residues 1-88). Nature of the experiment: HPV1a E7 small-molecule binders, primary screen, biochemical, small-molecule microarray, residues 1-88, 635 nm (AID 1129). Conditions: small-molecule microarray binding, fluorescence 635 nm; higher = more signal.
The target in experiment [11] is Focal adhesion kinase 1 (Homo sapiens) (UniProt Q05397). Nature of the experiment: small-molecule microarray binders of FAK, primary screen, biochemical, 635/667 nm fluorescence, BSA, DTT (AID 1130).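 Also: composite of spot emission at 667 nm and signal to noise over triplicate slides.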 Conditions: PTK2 binding, 635 nm fluorescence, higher = more signal.
Focal adhesion kinase 1 (Homo sapiens), sequence (Q05397 whole entry, looked up): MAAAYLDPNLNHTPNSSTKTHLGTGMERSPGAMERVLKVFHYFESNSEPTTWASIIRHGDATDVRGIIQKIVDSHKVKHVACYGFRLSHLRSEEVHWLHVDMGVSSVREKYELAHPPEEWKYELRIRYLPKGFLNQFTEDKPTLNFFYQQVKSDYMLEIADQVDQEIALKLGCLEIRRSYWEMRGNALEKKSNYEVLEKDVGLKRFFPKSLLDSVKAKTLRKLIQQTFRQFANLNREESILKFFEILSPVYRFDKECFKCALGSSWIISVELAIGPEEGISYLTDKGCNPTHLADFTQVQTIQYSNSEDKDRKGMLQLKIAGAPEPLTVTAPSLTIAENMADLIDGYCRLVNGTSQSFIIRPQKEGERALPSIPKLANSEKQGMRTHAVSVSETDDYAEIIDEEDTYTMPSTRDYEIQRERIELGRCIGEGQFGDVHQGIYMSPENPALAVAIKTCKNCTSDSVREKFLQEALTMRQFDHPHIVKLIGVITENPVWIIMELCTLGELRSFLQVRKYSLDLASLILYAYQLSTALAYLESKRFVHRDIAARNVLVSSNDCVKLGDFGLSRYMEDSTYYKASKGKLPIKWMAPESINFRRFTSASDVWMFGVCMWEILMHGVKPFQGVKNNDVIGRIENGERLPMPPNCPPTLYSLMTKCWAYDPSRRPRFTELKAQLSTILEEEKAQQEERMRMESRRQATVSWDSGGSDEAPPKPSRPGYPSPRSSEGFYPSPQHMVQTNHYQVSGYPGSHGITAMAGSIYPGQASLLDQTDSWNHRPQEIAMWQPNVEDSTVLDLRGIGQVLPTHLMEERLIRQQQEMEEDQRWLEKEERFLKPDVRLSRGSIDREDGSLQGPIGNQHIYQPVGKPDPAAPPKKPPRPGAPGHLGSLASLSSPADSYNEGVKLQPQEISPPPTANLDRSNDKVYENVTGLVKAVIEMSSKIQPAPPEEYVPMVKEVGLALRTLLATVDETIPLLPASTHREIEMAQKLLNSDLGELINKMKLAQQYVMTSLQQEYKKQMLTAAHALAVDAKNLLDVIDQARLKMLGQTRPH
The test system of experiment [12] is Fibrinogen (Alexa647-labelled). The experiment is described as follows: fibrinogen binders on compound microarrays, profiling panel, artefact control for SMM control-protein annotation, biochemical, small-molecule microarray, 635/667 nm fluorescence (AID 1131).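 Also: z-score merges 667 nm fluorescence with per-spot signal-to-noise over triplicate slides.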 Conditions: fibrinogen-A647 binding fluorescence, higher = more signal.
The target in experiment [13] is Follistatin (Homo sapiens) (UniProt P19883). The experiment is described as follows: follistatin binders on small-molecule microarrays, primary screen, biochemical, small-molecule microarray, 635/667 nm fluorescence (AID 1132). Conditions: FST binding, 635 nm fluorescence, higher = more signal.
Follistatin (Homo sapiens), sequence (P19883 whole entry, looked up): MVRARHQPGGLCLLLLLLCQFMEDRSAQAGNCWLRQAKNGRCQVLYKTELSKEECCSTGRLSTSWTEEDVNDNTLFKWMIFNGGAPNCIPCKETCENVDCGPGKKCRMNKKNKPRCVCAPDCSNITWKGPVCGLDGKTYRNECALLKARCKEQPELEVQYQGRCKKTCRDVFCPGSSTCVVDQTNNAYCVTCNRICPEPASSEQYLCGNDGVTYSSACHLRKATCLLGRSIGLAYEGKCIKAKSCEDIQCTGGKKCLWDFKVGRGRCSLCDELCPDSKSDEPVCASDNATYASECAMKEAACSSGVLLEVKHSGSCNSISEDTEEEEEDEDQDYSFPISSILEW
For experiment [14], the target named is Fibroblast growth factor 2 (Homo sapiens) (UniProt P09038). The experiment is described as follows: FGF2 binders on small-molecule microarrays, primary screen, biochemical, small-molecule microarray, 635/667 nm fluorescence (AID 1133). Conditions: small-molecule microarray binding, FGF2, fluorescence 635/667; higher = more signal.
Fibroblast growth factor 2 (Homo sapiens), sequence (P09038 whole entry, looked up): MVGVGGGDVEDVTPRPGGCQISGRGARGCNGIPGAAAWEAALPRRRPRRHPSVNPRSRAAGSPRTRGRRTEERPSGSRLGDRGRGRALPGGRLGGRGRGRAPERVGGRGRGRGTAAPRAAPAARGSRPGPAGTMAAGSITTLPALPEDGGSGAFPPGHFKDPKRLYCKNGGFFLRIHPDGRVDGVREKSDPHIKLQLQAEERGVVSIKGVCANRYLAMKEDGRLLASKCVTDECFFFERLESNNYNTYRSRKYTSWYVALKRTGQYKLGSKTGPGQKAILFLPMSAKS
Experiment [15] can be described thus: mitochondrial membrane potential change in A549 cells, profiling panel, cell-based, JC-1 fluorescence, basal, 24 h, 100 nL (AID 1138).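 Also: A549 lung adenocarcinoma cells under basal conditions with no added stimulus; test concentration not given here.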 To be noted: higher = more signal.
In a further experiment the test system is Lefty1. Nature of the experiment: Lefty1 binders on small-molecule microarrays, primary screen, biochemical, small-molecule microarray, 635/667 nm fluorescence (AID 1139). To be noted: small-molecule microarray binding, fluorescence 635/667; higher = more signal.
The test system of experiment [16] is wheat germ agglutinin (Triticum aestivum), Alexa647-labelled. Nature of the experiment: wheat germ agglutinin binders on compound microarrays, profiling panel, artefact control for SMM control-protein annotation, biochemical, small-molecule microarray, 635/667 nm fluorescence (AID 1140).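 Also: score merges 667 nm feature emission with signal to noise over triplicate slides.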 To be noted: WGA-A647 binding, 635 nm fluorescence, higher = more signal.
The target of experiment [17] is Luciferin 4-monooxygenase (Photinus pyralis) (UniProt P08659). Nature of the experiment: firefly luciferase enzyme inhibitors, primary screen, biochemical, luminescence, purified enzyme, 2006 set (AID 1141).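 Also: cell-free assay with purified firefly luciferase at 100 ng per well in PBS; test concentration not given here.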 Conditions: SteadyGlo luminescence, 30 min, higher = more signal, called active from +8 up or from −8 down.
Luciferin 4-monooxygenase (Photinus pyralis), sequence (P08659 whole entry, looked up): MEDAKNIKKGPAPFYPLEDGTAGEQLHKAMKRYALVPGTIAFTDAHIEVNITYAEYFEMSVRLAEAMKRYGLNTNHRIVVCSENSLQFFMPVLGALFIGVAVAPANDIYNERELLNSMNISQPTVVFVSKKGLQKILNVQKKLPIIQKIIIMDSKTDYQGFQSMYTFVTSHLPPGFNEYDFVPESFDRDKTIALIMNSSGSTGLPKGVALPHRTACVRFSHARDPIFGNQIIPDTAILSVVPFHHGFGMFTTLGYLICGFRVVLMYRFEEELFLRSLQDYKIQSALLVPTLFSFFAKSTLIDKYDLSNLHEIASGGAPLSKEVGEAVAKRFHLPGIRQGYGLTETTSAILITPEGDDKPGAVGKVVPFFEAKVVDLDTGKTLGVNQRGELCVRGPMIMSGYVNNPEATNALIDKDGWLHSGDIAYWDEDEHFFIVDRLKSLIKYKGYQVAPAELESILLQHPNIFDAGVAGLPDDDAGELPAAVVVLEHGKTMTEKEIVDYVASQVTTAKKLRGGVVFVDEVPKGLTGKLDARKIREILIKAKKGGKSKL

Activity calls are given as the source filed them.

Concanavalin-A (Canavalia ensiformis), sequence (P02866 whole entry, looked up): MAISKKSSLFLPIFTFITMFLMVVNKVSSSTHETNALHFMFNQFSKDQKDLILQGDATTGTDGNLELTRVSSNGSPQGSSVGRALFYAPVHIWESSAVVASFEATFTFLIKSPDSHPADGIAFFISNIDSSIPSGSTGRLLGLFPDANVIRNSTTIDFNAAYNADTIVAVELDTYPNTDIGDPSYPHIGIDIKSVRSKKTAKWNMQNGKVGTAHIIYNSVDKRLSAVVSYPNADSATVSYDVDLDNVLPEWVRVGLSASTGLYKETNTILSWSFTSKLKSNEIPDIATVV
Albumin (Bos taurus), sequence (P02769 whole entry, looked up): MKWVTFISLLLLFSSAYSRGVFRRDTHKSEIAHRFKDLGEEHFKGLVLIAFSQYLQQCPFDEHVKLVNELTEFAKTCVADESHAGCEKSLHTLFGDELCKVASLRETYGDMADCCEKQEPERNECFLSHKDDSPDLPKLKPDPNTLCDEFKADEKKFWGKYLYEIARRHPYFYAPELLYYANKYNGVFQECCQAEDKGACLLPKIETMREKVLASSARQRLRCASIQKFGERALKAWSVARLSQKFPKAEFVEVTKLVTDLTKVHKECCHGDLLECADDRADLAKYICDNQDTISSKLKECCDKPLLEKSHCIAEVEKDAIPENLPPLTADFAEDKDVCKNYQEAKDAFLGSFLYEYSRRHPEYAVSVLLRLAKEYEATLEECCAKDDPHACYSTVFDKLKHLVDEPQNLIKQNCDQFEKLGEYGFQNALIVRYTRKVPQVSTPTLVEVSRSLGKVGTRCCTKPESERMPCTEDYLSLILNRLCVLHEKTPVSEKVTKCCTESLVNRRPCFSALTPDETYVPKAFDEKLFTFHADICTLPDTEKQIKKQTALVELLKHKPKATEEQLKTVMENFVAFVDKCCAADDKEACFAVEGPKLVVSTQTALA

As for `COC(=O)C1=CC(CCCO)=CC(c2cccs2)N(Cc2cccc(OC(F)(F)F)c2)C=C1C(=O)OC` (stereo not given), the composite z-score was determined as 0.935 with Albumin (Bos taurus); 0.208 in [2]; 0.224 in experiment [3]; 0.834 in [4]; 1.93 in experiment [5]; 0.718 in [6]. In addition, the composite z-score with Sam68 (KHDRBS1) was 1.3; in [7], -0.413; in [8], 1.13; in experiment [9], 1.51; in experiment [10] it was 1.23; in experiment [11], 2.18. Also, the composite z-score in experiment [12] is 0.972; in experiment [13], 1.23; in [14], -0.141; in the experiment on Lefty1, 0.233; in [16] it was 1.13. Also, the composite Z-score in [1] was 0.387 (inactive). For the same molecule, the z-score in experiment [15] was 1.87; in experiment [17], -1.41 (inactive).
For the molecule `CN(C)C(=O)[C@@]1(Cc2ccccc2)N=C(c2ccc(OCCCO)cc2)O[C@H]1c1ccccc1`, the composite z-score amounted to 0.637 with Albumin (Bos taurus); 0.738 in experiment [2]; 0.314 in [3]; 0.617 in experiment [4]; 2.69 in experiment [5]; 0.973 in experiment [6]. For the same molecule, the composite z-score is 0.983 in the experiment with Sam68 (KHDRBS1); -0.682 in [7]; 0.931 in [8]; 2.33 in [9]; 1.24 in [10]; 0.179 in experiment [11]. Moreover, the composite z-score in [12] is 0.971; in experiment [13] it was 0.232; in experiment [14], 0.393; with Lefty1, -0.557; in experiment [16] it was 1.21. Further, the composite Z-score in [1] is 0.684 (inactive). Also, the z-score in [15] is 0.568; in experiment [17] it was -0.794 (inactive).
Consider `COc1ccc([Si](C)(C)[C@@H]2[C@@H](CCO)O[C@]3(C(=O)N(Cc4ccccc4)c4ccc(NC(=O)[C@H](C)O)cc43)[C@H]2C)cc1`, for which the composite z-score was 0.0962 with Albumin (Bos taurus); 0.147 in experiment [2]; -0.106 in experiment [3]; 0.377 in experiment [4]; 1.2 in experiment [5]; 0.515 in experiment [6]. The composite z-score amounted to 1.29 in the experiment on Sam68 (KHDRBS1); 0.448 in experiment [7]; 1.14 in [8]; 0.888 in experiment [9]; 1.21 in experiment [10]; 1.04 in experiment [11]. Moreover, the composite z-score in experiment [12] was determined as 0.851; in experiment [13], 1.2; in experiment [14] it was 0.462; in the experiment with Lefty1, 1.29; in experiment [16], 0.417. In experiment [1], the composite Z-score was -0.0289 (inactive). Besides, the z-score in experiment [15] is -0.955; in [17] it was 0.265 (inactive).
On to `C#Cc1cc2ccccc2oc1=O`, for which the composite z-score with Albumin (Bos taurus) is 0.683; in experiment [2], -0.437; in experiment [3], -0.126; in experiment [4], 0.637; in experiment [5], 0.688; in experiment [6], 0.216. Further, the composite z-score with Sam68 (KHDRBS1) was 0.343; in experiment [7], -2.62; in experiment [8], -0.486; in experiment [9], -0.314; in experiment [10], -0.451; in [11] it was -0.393. In addition, the composite z-score in experiment [12] is -1.03; in experiment [13], -2.22; in experiment [14] it was -1.39; in the experiment with Lefty1, -1.58; in experiment [16], -1.12. In addition, in [1], the composite Z-score was 0.207 (inactive). Further, the z-score in experiment [15] was -1.14; in experiment [17], -2.39 (inactive).
`CC1CC/C=C\[C@H]2OC34C=CCN(c5ccc6ccccc6c5)C(=O)[C@H]3N(CCCO)C(=O)[C@@H]4C2C(=O)O1` (stereo not given in full): the composite z-score with Albumin (Bos taurus) is -0.132; in experiment [2], -0.276; in experiment [3], -0.16; in experiment [4] it was 0.574; in experiment [5] it was -0.515; in [6] it was -0.701. Also, the composite z-score in the experiment with Sam68 (KHDRBS1) was -0.335; in [7], -1.77; in [8] it was -0.71; in experiment [9], 1.08; in experiment [10], -0.453; in [11], -0.633. The composite z-score in experiment [12] is -0.794; in [13] it was -0.82; in experiment [14], -1.86; with Lefty1 it was -1.12; in experiment [16], -0.985. Moreover, the composite Z-score in experiment [1] was 1.18 (inactive). Also, the z-score was -0.148 in experiment [15] and -0.212 (inactive) in experiment [17].
For `COC(=O)C1=CC(CCCO)=CC(c2ccc(CN3CCCC3)cc2)N(Cc2cccc(OC(F)(F)F)c2)C=C1C(=O)OC` (stereo not given), the composite z-score with Albumin (Bos taurus) is 0.996; in experiment [2], 0.133; in [3], -0.0502; in [4], 0.387; in experiment [5], 2.21; in experiment [6] it was 0.612. Also, the composite z-score in the experiment on Sam68 (KHDRBS1) is 1.3; in [7], -0.551; in experiment [8], 1.11; in experiment [9], 1.6; in [10] it was 1.11; in [11], 0.875. Besides, the composite z-score in experiment [12] is 1; in [13], 0.325; in experiment [14], -0.292; with Lefty1 it was 0.279; in experiment [16] it was 1.11. Further, the composite Z-score in experiment [1] is 0.29 (inactive). The results for the z-score in experiment [15] and in [17] were 2.87 and -3.06 (inactive), respectively.

The values are drawn from PubChem BioAssay.
